The supplement of paper PMC6522484
± gives the standard deviation of the averaged measurements.

Key:
DLD1 [1] = test: cell viability (CellTiter-Glo) relative to plate median (fraction of plate median); higher = more viable cells; details: 10 µM, treatment time 24 h
How it was run: (§1)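 In 384-well plates, colorectal cancer lines with stable lentiviral 7TFP or TCF4/Wnt firefly luciferase reporters were seeded and, 24 h later, given kinase inhibitor library compounds at a final 10 µM for 24 h. A Tecan F500 reader measured firefly luciferase on one plate and CellTiterGlo on a parallel plate. Reported figures are two-replicate means of well signals normalised to the plate median, computed additively in webcellHTS2 without log transformation.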

HCT116 [2] = test: as above; details: 10 µM; treatment time 24 h; reporter: TCF4/Wnt
How it was run: as §1

SW480 [3] = test: as above; details: 10 µM; treatment time 24 h; reporter: 7TFP
How it was run: as §1

DLD1 [4] = test: TCF/Wnt firefly luciferase reporter signal relative to plate median (fraction of plate median); higher = higher Wnt reporter signal; details: 10 µM, treatment time 24 h
How it was run: as §1

HCT116 [5] = test: as above; details: 10 µM; treatment time 24 h; reporter: TCF4/Wnt
How it was run: as §1

SW480 [6] = test: as above; details: 10 µM; treatment time 24 h; reporter: 7TFP
How it was run: as §1

Structure (SMILES) | cell viability (DLD1 [1]; reporter: 7TFP) | cell viability (DLD1 [1]; reporter: TCF4/Wnt) | cell viability (HCT116 [2]) | cell viability (SW480 [3]) | TCF/Wnt firefly luciferase reporter signal (DLD1 [4]; reporter: 7TFP) | TCF/Wnt firefly luciferase reporter signal (DLD1 [4]; reporter: TCF4/Wnt) | TCF/Wnt firefly luciferase reporter signal (HCT116 [5]) | TCF/Wnt firefly luciferase reporter signal (SW480 [6])
CNC(=O)Nc1ccc(-c2nc(N3CC4CCC(C3)O4)c3cnn(C4CCC5(CC4)OCCO5)c3n2)cc1 | 0.902 ± 0.088 | 0.998 ± 0.045 | 0.805 ± 0.11 | 1.16 ± 0.028 | 0.356 ± 0.076 | 0.554 ± 0.12 | 0.617 ± 0.14 | 0.876 ± 0.1
CN(C)CCOc1ccc(-c2nc(-c3ccncc3)c(-c3ccc4c(c3)CC/C4=N\O)[nH]2)cc1 | 1.04 ± 0.071 | 1.14 ± 0.064 | 1.2 ± 0.11 | 1.11 ± 0.071 | 1.3 ± 0.092 | 1.28 ± 0.042 | 1.19 ± 0.24 | 1.27 ± 0.33
O=C(NCc1ccccc1)c1csc(Nc2ccncn2)n1 [Thiazovivin] | 1.14 ± 0.085 | 1.13 ± 0.071 | 1.16 ± 0.021 | 1.145 ± 0.0071 | 1.13 | 0.78 ± 0.18 | 1.78 ± 0.028 | 1.205 ± 0.0071
CCOc1ccn(-c2ccc(F)cc2)c(=O)c1C(=O)Nc1ccc(Oc2ccnc(N)c2Cl)c(F)c1 | 0.97 ± 0.071 | 0.971 ± 0.056 | 1.16 ± 0.014 | 0.991 | 0.983 ± 0.12 | 0.893 ± 0.12 | 1.19 ± 0.23 | 0.978 ± 0.031
C=CC(=O)Nc1ccc2ncnc(Nc3ccc(OCc4cccc(F)c4)c(Cl)c3)c2c1 | 1.02 ± 0.03 | 1.06 ± 0.085 | 0.998 ± 0.017 | 1 ± 0.07 | 0.691 ± 0.0099 | 0.879 ± 0.2 | 0.686 ± 0.33 | 1.09 ± 0.11
COc1cc2ncnc(Nc3ccc(F)c(Cl)c3)c2cc1NC(=O)/C=C/CN1CCCCC1 | 0.875 ± 0.16 | 1 ± 0.12 | 0.993 ± 0.024 | 1.16 ± 0.16 | 0.615 ± 0.035 | 0.531 ± 0.092 | 0.548 ± 0.0014 | 0.935 ± 0.071
Cn1cc(-c2ccc3nnc(C(F)(F)c4ccc5ncccc5c4)n3n2)cn1 | 1.14 ± 0.13 | 0.972 ± 0.11 | 1.16 ± 0.05 | 0.846 ± 0.059 | 1.35 ± 0.05 | 1.4 ± 0.32 | 1.25 ± 0.43 | 1.06 ± 0.064
CC[C@H](CO)Nc1nc(NCc2ccccc2)c2ncn(C(C)C)c2n1 [Roscovitine (Seliciclib, CYC202)] | 0.852 ± 0.065 | 0.922 ± 0.0099 | 0.923 ± 0.12 | 0.833 ± 0.039 | 1.14 ± 0.35 | 1.46 ± 0.23 | 1.34 ± 0.43 | 1.02 ± 0.028
N#Cc1c(O)c2c(-c3ccc(-c4ccccc4O)cc3)csc2[nH]c1=O | 1.13 ± 0.014 | 1.13 ± 0.071 | 1.25 | 0.922 ± 0.052 | 1.03 ± 0.014 | 0.96 ± 0.2 | 1.08 ± 0.064 | 0.976 ± 0.16
COc1cc2ncnc(Nc3ccc(O)c(Br)c3)c2cc1OC | 1.04 ± 0.13 | 0.98 ± 0.029 | 1.13 ± 0.28 | 1.01 | 1.11 ± 0.021 | 0.832 ± 0.11 | 1.11 ± 0.17 | 1.17 ± 0.014
